From PubChem BioAssay AID434931 (National Center for Advancing Translational Sciences (NCATS), 2010) come the findings set out here.

The structures appear in SMILES notation. Several values for one entry are separate records, joined by “and”; a condition that tells them apart may be missing. Identical values can stand only once. Records with an inconclusive call do not appear. Values without a mark were called inactive. Activity calls are given as the source filed them. Calls follow the shape of the dose curve; as a rule, active = well fitted inhibition curve with a large enough effect; inconclusive = small, poorly fitted or top-dose-only effect, or another doubt; inactive = no such curve, though single readings can be large or run the other way.

For this test, the target named is Neuropeptide S receptor (Homo sapiens) (UniProt Q6W5P4). The test is described as follows: Confirmation Concentration-Response Assay for Antagonists of the Neuropeptide S Receptor: Robust Characterization of Calcium Signal Transduction. To be noted: CHO-NPSR cells, NPS-induced calcium fluorescence (FDSS); series mostly up to 31.6 µM; activity, negative = inhibition: at the top concentration.
Chain of Neuropeptide S receptor (Homo sapiens) (Q6W5P4 whole entry, looked up): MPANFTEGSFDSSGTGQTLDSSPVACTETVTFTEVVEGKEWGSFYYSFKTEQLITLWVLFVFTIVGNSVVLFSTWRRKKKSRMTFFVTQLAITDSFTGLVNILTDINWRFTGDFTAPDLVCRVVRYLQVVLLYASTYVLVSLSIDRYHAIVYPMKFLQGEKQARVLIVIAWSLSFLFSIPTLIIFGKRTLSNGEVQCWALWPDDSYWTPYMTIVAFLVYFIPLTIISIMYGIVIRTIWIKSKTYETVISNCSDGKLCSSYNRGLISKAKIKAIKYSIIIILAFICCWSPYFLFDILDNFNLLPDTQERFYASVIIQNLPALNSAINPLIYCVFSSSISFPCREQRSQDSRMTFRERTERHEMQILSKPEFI
As for `O=C(c1ccccc1)N(C(=O)c1ccccc1)c1ncnc2c1C(c1ccccc1)c1c(ccc3ccccc13)O2` (centres undefined), the Potency was 0.438 µM (active).
Turning to `CCOC(=O)CCCC(=O)Nc1ncnc2c1C(c1ccccc1)c1c(ccc3ccccc13)O2` (centres undefined), the Potency was 2.2 µM (active).
Still for that read-out and setting: next, `COc1cccc(C2c3c(ncn(-c4ccccc4OC)c3=N)Oc3ccc4ccccc4c32)c1` (centres undefined): 1.24 µM (active); `COc1cccc(C2c3c(ncn(-c4ccccc4)c3=N)Oc3ccc4ccccc4c32)c1` (centres undefined): 1.55 µM (active) and 139 nM (active); `O=C(Nc1ncnc2c1C(c1ccccc1)c1c(ccc3ccccc13)O2)c1ccccc1` (centres undefined): 4.92 µM (active).
The same measure, in the same setting: next, `COc1cccc(C2c3c(ncn(-c4ccc(C)cc4)c3=N)Oc3ccc4ccccc4c32)c1` (centres undefined): 2.46 µM (active); `O=C(Cc1ccccc1)Nc1ncnc2c1C(c1ccccc1)c1c(ccc3ccccc13)O2` (centres undefined): 1.1 µM (active); `COc1cccc(C2c3c(ncn(-c4ccncc4)c3=N)Oc3ccc4ccccc4c32)c1` (centres undefined): 3.91 µM (active).
For the compound `COc1cccc(C2c3c(ncn(-c4ccccc4Cl)c3=N)Oc3ccc4ccccc4c32)c1` (centres undefined), the Potency is 4.38 µM (active).
The same measure, in the same setting: for `N=c1c2c(ccn1CCc1ccccc1)Oc1ccc3ccccc3c1C2c1ccccc1` (centres undefined) the value was 0.492 µM (active).
In the case of `N=c1c2c(ccn1CCCCc1ccccc1)Oc1ccc3ccccc3c1C2c1ccccc1` (centres undefined), the “activity, negative = inhibition” value is 37.1%.
Regarding `COc1cccc(C2C(C#N)=C(NC(=O)NCc3ccccc3)Oc3ccc4ccccc4c32)c1` (centres undefined), the “activity, negative = inhibition” value was -9.8%.
With `COc1cccc(C2c3c(ncn(-c4ccc(Br)cc4)c3=N)Oc3ccc4ccccc4c32)c1` (centres undefined), the Potency was 3.1 µM (active).
Consider `COc1ccc(C2c3c(nc(C)[nH]c3=O)Oc3ccc4ccccc4c32)cc1OC` (centres undefined), for which the “activity, negative = inhibition” value is -19.2%.
As to `COc1cccc(C2c3c(ncn(-c4cccc(Br)c4)c3=N)Oc3ccc4ccccc4c32)c1` (centres undefined), the Potency is 2.46 µM (active).
Same read-out and setting: for `COc1cccc(C2c3c(ncn(-c4ccc5c(c4)OCO5)c3=N)Oc3ccc4ccccc4c32)c1` (centres undefined) the value was 0.0438 µM (active); for `COc1ccccc1C1c2c(ncn(-c3ccccc3)c2=N)Oc2ccc3ccccc3c21` (centres undefined), 4.92 µM (active).
Same read-out and setting: for `COc1ccc(C2c3c(n(CCCc4ccccc4)cnc3=N)Oc3ccc4ccccc4c32)cc1OC` (centres undefined) the value was 4.92 µM (active).
As for `Cc1nc2ccccn2c1C(O)(c1ccccc1)c1ccccc1`, the Potency was 11.3 µM (active).
On the same count and under the same terms, next, `COc1cccc(C2c3c(ncn(CCN4CCOCC4)c3=N)Oc3ccc4ccccc4c32)c1` (centres undefined): 1.74 µM (active).
Same read-out and setting: next, `O=C(CCc1ccccc1)Nc1ncnc2c1C(c1ccccc1)c1c(ccc3ccccc13)O2` (centres undefined): 1.96 µM (active).
In the case of `COc1ccc(C2c3c(nc(CCCc4ccccc4)[nH]c3=O)Oc3ccc4ccccc4c32)cc1OC` (centres undefined), the “activity, negative = inhibition” value is 19.1%.
With `N=c1c2c(ncn1-c1ccccc1)Oc1ccc3ccccc3c1C2c1ccc2c(c1)CCO2` (centres undefined), the Potency is 0.124 µM (active).
As for `N=c1c2c(ccn1Cc1ccccc1)Oc1ccc3ccccc3c1C2c1ccccc1` (centres undefined), the Potency is 3.91 µM (active).
As for `COc1cccc(C2C(C#N)=C(NC(=O)CCc3ccccc3)Oc3ccc4ccccc4c32)c1` (centres undefined), the “activity, negative = inhibition” value is 39.1%.
Consider `COc1ccc(-n2cnc3c(c2=N)C(c2cccc(OC)c2)c2c(ccc4ccccc24)O3)cc1` (centres undefined), for which the Potency is 1.74 µM (active).
The same measure, in the same setting: next, `COc1cccc(C2c3c(ncn(-c4ccc(F)cc4)c3=N)Oc3ccc4ccccc4c32)c1` (centres undefined): 2.2 µM (active); `N=c1c2c(ncn1-c1ccccc1)Oc1ccc3ccccc3c1C2c1ccc2c(c1)OCCO2` (centres undefined): 0.276 µM (active).
`COc1cccc(C2c3c(ncn(-c4ccccn4)c3=N)Oc3ccc4ccccc4c32)c1` (centres undefined): the Potency was 4.92 µM (active).
